Paper PMC4336329 (PLoS ONE, 2015)
The campaign covered roughly 310,000 compounds. About 2,200 (0.71%) showed an effect of 50% or more. The effect is printed as a negative number. The list comes from a sample in which strong results are over-represented; it also holds similar structures and randomly drawn compounds.

What follows are molecules tested against human ether-à-go-go-related gene (hERG) potassium channel (human, UniProt Q12809) (assay: primary screen, population patch clamp on CHO cells stably expressing hERG; higher = less effect of the substance).
human ether-à-go-go-related gene (hERG) potassium channel, sequence (Q12809 whole entry, looked up): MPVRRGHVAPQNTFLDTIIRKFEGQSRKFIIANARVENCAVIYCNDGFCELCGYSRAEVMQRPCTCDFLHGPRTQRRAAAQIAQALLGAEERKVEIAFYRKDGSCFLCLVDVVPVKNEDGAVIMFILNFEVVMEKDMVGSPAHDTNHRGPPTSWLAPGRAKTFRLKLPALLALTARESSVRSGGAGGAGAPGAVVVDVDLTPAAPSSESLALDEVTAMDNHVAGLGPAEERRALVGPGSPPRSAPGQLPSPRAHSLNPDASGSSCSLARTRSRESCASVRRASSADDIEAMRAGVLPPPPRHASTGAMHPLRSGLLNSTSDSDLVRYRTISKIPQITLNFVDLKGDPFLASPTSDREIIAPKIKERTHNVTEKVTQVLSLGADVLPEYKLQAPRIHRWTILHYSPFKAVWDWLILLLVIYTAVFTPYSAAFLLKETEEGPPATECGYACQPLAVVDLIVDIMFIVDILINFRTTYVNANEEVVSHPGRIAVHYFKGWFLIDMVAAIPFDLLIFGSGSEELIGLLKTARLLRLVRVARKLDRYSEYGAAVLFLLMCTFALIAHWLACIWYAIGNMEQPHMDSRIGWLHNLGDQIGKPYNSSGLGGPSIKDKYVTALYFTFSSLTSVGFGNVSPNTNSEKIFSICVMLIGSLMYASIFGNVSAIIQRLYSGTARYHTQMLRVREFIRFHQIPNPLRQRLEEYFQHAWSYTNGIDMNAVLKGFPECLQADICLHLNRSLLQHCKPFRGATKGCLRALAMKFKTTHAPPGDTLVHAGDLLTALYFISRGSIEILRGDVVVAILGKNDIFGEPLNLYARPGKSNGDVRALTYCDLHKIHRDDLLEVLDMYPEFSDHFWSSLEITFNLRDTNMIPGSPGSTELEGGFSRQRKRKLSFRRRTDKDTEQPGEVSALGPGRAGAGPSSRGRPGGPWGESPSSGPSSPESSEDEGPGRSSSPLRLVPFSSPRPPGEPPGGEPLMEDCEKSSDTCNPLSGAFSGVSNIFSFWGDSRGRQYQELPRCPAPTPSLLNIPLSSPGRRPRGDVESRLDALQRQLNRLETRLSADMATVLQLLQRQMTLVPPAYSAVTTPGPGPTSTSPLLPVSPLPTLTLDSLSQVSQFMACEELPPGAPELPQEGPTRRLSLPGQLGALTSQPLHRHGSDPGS

SMILES	hERG current change (%, negative = inhibition) at 1uM [%]
CC(NC(=O)COC(=O)/C=C/c1ccco1)c1ccccc1 (centres unmarked)	8.61
C/C(=N/NC(=O)c1ccco1)c1cccc(NC(=O)c2ccc(C)o2)c1	-8.71
CC(=O)NC(=S)NNC(=O)C(c1ccccc1)c1ccccc1	15
COc1ccc(C2CC(=O)C(C=NCCN3CCN(C(=S)Nc4ccccc4)CC3)=C(O)C2)cc1OC (centres unmarked)	1.75
CC(=O)Nc1cccc(NC(=O)CSc2ncc(C(=O)Nc3ccc(F)cc3)c(=O)n2C)c1	-3.89
Cc1nnsc1C(=O)Nc1ccc(S(=O)(=O)N2CCCC(C)C2)cc1 (centres unmarked)	15.2
OC1(c2ccccc2)c2ccccc2-c2ncccc21 (centres unmarked)	5.63
Cc1cccn2c(=O)c3cc(C(=O)NCCN4CCOCC4)c(=N)n(CCc4ccccc4)c3nc12	-71.8
Cc1ccc(S(=O)(=O)N(C)C)cc1NC(=O)COC(=O)C1CCN(S(=O)(=O)c2cccs2)CC1	-58.4
O=C(NCCCn1ccnc1)/C(=C\c1ccco1)NC(=O)c1ccco1	-10.8
CCC(c1nnnn1C1CCCCC1)N1CCN(C2CCCC2)CC1.Cl (centres unmarked)	11.6
OCCC1CN(C2CCN(c3ccccc3F)CC2)CCN1Cc1ccccc1 (centres unmarked)	-1.66
CCc1nc2ccc(C(=O)N3CCN(c4ccc([N+](=O)[O-])cc4)CC3)cc2nc1CC	-38.2
COc1cccc(NC(=O)CN(C)C(=O)c2ccc(NC3CC3)c([N+](=O)[O-])c2)c1	-40.8
CCOC(=O)N1CCN(Cc2nc(N)nc(Nc3ccc(OCC)cc3)n2)CC1	-56
Cc1ccc(C)c(NC(=O)Cn2nc(-c3ccccc3)nc2-c2ccccc2)c1	16.6
COc1ccccc1N(C)S(=O)(=O)c1ccc(Cl)c(C(=O)NC2=NCCS2)c1	21.6
CCCOc1ccccc1N/C(=N/c1nc(C)cc(C)n1)NC(=O)Nc1ccc(Cl)cc1	8.59
COC(=O)c1ccc(-c2nc(CN3CCCN(C(=O)c4ccco4)CC3)c(C)o2)cc1	-15
Cc1ccc(C(=O)N/C(=C\c2ccco2)C(=O)NCCCn2ccnc2)cc1	-64.1
COc1ccc(/C=C/CN2CCC(n3nccc3NC(=O)C3CC3)CC2)cc1	-59.6
O=C(C[n+]1ccc(C(=O)N/N=C/c2ccc(Br)cc2)cc1)c1ccccc1.[Br-]	-32.5

SMILES	hERG current change (%, negative = inhibition) at 1uM [%]
COc1ccc(NC(=O)Cn2nnc(-c3ccccc3F)n2)cc1	8.09
COc1ccc(CNc2nc3ccccc3n2CCN2CCOCC2)cc1	-46.5
O=C(c1cc(COc2ccc3ncccc3c2)on1)N1CCCC1	13.5
CC1CCCN(CCCNC(=O)c2nn(C)c3c2CSc2ccccc2-3)C1 (centres unmarked)	-66.2
O=C(O)Cn1c(=O)c2c3c(sc2n(Cc2ccc(Cl)cc2Cl)c1=O)CCCC3	6.14
Cc1ccccc1NC(=O)N1CCN(C/C=C/c2ccccc2)CC1	11
Cc1cccn2c(=O)c3cc(C(=O)NCc4cccnc4)c(=N)n(CC4CCCO4)c3nc12 (centres unmarked)	-78.5
CCCCCCCCC[n+]1cccc2c3ccccc3ccc21.[Br-]	-91.7
O=C(Nc1ccc(S(=O)(=O)NC2CCCCC2)cc1)c1ccc(Br)o1	1.61
COc1cc2c(C(=O)N3CCCc4ccccc43)cn(C)c(=O)c2cc1OC	7.48
COc1cc(C(=O)N[C@@H](C)C(=O)N2CCC3(CC2)NCCc2[nH]cnc23)cc(OC)c1OC	15.3
Cl.c1ccc(CNc2nc(N3CCN(Cc4ccccc4)CC3)nc3ccccc23)cc1	10.4
CCOC(=O)c1[nH]c2ccc(F)cc2c1NC(=O)CN1CCc2cc(OC)c(OC)cc2C1	11.2
COC(=O)C1=C(C)N(C)C(C)=C(C(=O)OC)C1c1ccc(F)c(Br)c1	6.36
O=C(NC12CC3CC(CC(C3)C1)C2)c1ccc(-c2cccc(Cl)c2)o1	21.9
O=C(NCc1ccc(C(=O)N2CCC3(CC2)OCCO3)cc1)c1ccc2c(c1)OCO2	5.42
CCCCCCCN1C2=NCCN2c2ccccc21.Cl	-60.7
Br.O=C(CN1C2=NCCN2c2ccccc21)c1ccc(Br)cc1	-28.4
O=C(NCCN1CCOCC1)/C(=C/c1ccc(Cl)cc1)NC(=O)c1ccccc1	-83.1
O=C(Nc1c(C(=O)N2CCN(c3ccccn3)CC2)oc2ccccc12)c1ccc([N+](=O)[O-])cc1	-4.07
O=C(/C=C/c1ccc(-c2ccccc2)o1)c1ccccc1	10.1
CCOC(=O)c1cnc2ccc(OCC)cc2c1N1CCN(C)CC1.Cl	-15.6

SMILES	hERG current change (%, negative = inhibition) at 1uM [%]
Cn1cc(CNCc2ccc(-n3cccn3)cc2)c(-c2ccccc2F)n1	-35.4
Cc1ccc(-c2ccc(C(=O)NCCCNC(=O)c3cnccn3)o2)cc1Cl	18.8
COc1ccc2[nH]c(C)c(C(=O)CN3CCN(C/C=C/c4ccccc4)CC3)c2c1	5.17
Cn1c(CNC(=O)Nc2ccccc2Cl)nnc1SCc1ccccc1	2.3
CCOC(=O)C1(CCOc2ccccc2)CCN(Cc2ccc(C)o2)CC1	-32.8
CCOc1ccc(NC(=O)CN2CCN(C3c4ccccc4-c4ccccc43)CC2)cc1	-25.5
CN(Cc1cnn(C)c1)C(=O)c1ccc(OC2CCN(CCc3ccccc3)CC2)cc1	-8.79
COc1ccc(N2C(=O)C3CCCN3C2c2ccc(F)cc2)cc1Cl (centres unmarked)	8.28
O=C(CCN1C(=O)/C(=C/C=C/c2ccccc2)SC1=S)Nc1nccs1	-3
Cl.N=c1ccn(Cc2ccccc2Cl)cc1	16.8
COc1ccc(CN2CCC(Oc3ccc(C(=O)NCc4ccccn4)cc3)CC2)c(F)c1	7.46
CC(C)=CCN1CCN(Cc2ccc3nsnc3c2)CC1CCO (centres unmarked)	4.93
O=C(NCc1cccnc1)c1ccc(-c2cccc(Cl)c2Cl)o1	5.38
Cn1c(NCCc2ccccc2)cc(=O)n(C)c1=O	11.8
Cc1cccn2c(=O)c3cc(C(=O)NC4CCCCC4)c(=N)n(Cc4ccc(F)cc4)c3nc12	-16
Cc1ccc(-n2ncc3c2CC(C)(C)CC3NC(=O)c2cc[n+]([O-])cc2)cc1 (centres unmarked)	-62.7
O=C(Cc1ccccc1)NC1CCN(C(=O)NCc2ccccc2)CC1	-8.61
O=C(CNC(=O)c1ccc(F)cc1)c1ccc(Cl)cc1	19.6
COc1ccc(NC(=O)NCCCN2CCC(Cc3ccccc3)CC2)cc1	-82.2
COc1ccc(N2CCN(CCCNC(=O)Nc3ccccc3)CC2)cc1	-50.5
O=C(OCc1nnc(-c2ccccc2)o1)c1cn(-c2ccccc2)nc1-c1ccccc1	-1.95
CCN(CC)CCCNC(=O)CNC(=O)c1nn(-c2ccc(OC)cc2)c(=O)c2ccccc12	17.5

SMILES	hERG current change (%, negative = inhibition) at 1uM [%]
CCCNC(=O)C1CCN(c2cc(-c3ccccc3)nc3ncnn23)CC1	-65.6
Cc1cc(C)nc(-n2nc(C)cc2NC(=O)c2cccc(S(=O)(=O)N(C)C)c2)n1	8.89
CCN(CC)CCC(c1ccc2c(c1)OCO2)c1c(O)cc(OC)cc1OC (centres unmarked)	-73.4
Cc1cccn2c(=O)c3cc(C(=O)NC4CCCC4)c(=N)n(Cc4ccc(F)cc4)c3nc12	-19.4
COc1ccccc1OCC(=O)Nc1ccccc1C(=O)N1CCCC1	5.81
COc1ccc(C(=O)N/C(=C\c2cccs2)C(=O)N2CCN(C)CC2)cc1OC	-33.9
Br.O=C(CN1C2=NCCN2c2ccccc21)c1ccc2c(c1)OCO2	-42.1
COc1ccc(-n2c(SCC(=O)Nc3nccs3)nnc2-c2ccoc2C)cc1	-79.4
Cc1ccc(S(=O)(=O)N2CCN(C(=O)c3nn(C(C)C)c(=O)c4ccccc34)CC2)cc1C	5.96
O=C(COC(=O)CCC(=O)c1ccc(F)cc1)Nc1nnc(-c2ccccc2)o1	-0.682
CCOC(=O)C(C)(C)N(Cc1ccc(Cl)cc1)S(=O)(=O)c1ccc(Cl)c([N+](=O)[O-])c1	13.2
O=C(CN(Cc1ccccc1)S(=O)(=O)c1ccc(F)cc1)NCc1cccnc1	-31.9
O=C1CCC(/C=C/c2ccccc2)=NN1Cc1ccc(Cl)c(Cl)c1	2.78
CCOc1nc(S(=O)(=O)c2ccc(C)cc2)c(Cl)s1	7.74
CCOC(=O)C1(CCOc2ccccc2)CCN(Cc2ccc(OC)c(COC)c2)CC1	-77.3
COCCCNCCCCOc1ccc(Br)cc1C.O=C(O)C(=O)O	-24
COc1cccc(CNC(=O)C2CCN(S(=O)(=O)c3ccc4c(c3)CCC(=O)N4)CC2)c1	17.5
O=C(NCC1CCCO1)c1ccc(S(=O)(=O)Nc2ccccc2F)cc1 (centres unmarked)	7.53
Cc1c(C(=O)N2CCOCC2)[nH]c2ccc(OCc3ccccc3)cc12	-1.19
O=C(Nc1ccc2c(c1)OCO2)C1CCN(C(=O)c2ccc(Cl)cc2)CC1	-59.6
